From PubChem BioAssay (NCI)
The panel holds about 79,000 compounds, 15% with a hit somewhere; the sample as a whole holds those more often. Active and inactive are the calls of the source. Rule as the data show it: active = growth inhibition above about 70%; inactive = the rest.

How the values were obtained:
[1] = NCI Yeast Anticancer Drug Screen. Data for the rad52 strain (AID 147);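 also: 0% = growth of vehicle-treated control cultures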; conditions: S. cerevisiae rad52 mutant growth inhibition, hits give high values
In short: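 Vehicle-treated cultures served as the reference for growth inhibition of compound-exposed yeast bearing a DNA repair mutation.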

[2] = NCI Yeast Anticancer Drug Screen. Data for the wt1 strain (AID 149);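 also: 0% = growth of vehicle-treated wt1 cultures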; conditions: S. cerevisiae wt1 strain (SPY 50644) growth inhibition, hits give high values
In short: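 Readout: yeast growth inhibition, normalised to vehicle controls, in the wt1 strain exposed to test compounds.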

[3] = NCI Yeast Anticancer Drug Screen. Data for the rad50EPP+ strain (AID 151);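 also: 0% = growth of vehicle-treated control cultures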; conditions: S. cerevisiae rad50 mutant strain, hits give high values
In short: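 In this screen, rad50EPP+ yeast were exposed to compounds. Growth inhibition was scored against vehicle-treated controls.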

[4] = NCI Yeast Anticancer Drug Screen. Data for the mgt1 strain (AID 153); conditions: S. cerevisiae mgt1 mutant growth inhibition, hits give high values
In short: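 mgt1 strain exposed; growth vs vehicle control recorded as inhibition.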

[5] = NCI Yeast Anticancer Drug Screen. Data for the rad50 strain (AID 155);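 also: 0% = growth of vehicle-only cultures of the same strain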; conditions: S. cerevisiae rad50 strain growth inhibition, hits give high values
In short: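 Compounds were tested on a yeast strain with an engineered DNA damage repair alteration; the reported value is growth inhibition normalised to vehicle treatment.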

[6] = NCI Yeast Anticancer Drug Screen. Data for the mec2-1 strain (AID 157); conditions: S. cerevisiae mec2-1 strain, hits give high values
In short: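 Vehicle-treated cultures served as reference for growth inhibition of compound-exposed mec2-1 yeast.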

[7] = NCI Yeast Anticancer Drug Screen. Data for the sgs1 mgt1 strain (AID 161);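 also: 0% = growth of cultures given vehicle only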; conditions: S. cerevisiae sgs1 mgt1 strain, hits give high values
In short: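 Genetically altered yeast, compound exposure, growth inhibition relative to vehicle.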

[8] = NCI Yeast Anticancer Drug Screen. Data for the CLN2oe strain (AID 163);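 also: 0% = growth of vehicle-only control cultures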; conditions: S. cerevisiae CLN2oe strain, hits give high values
In short: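 Inhibition relative to vehicle-treated yeast is reported. Cells: strain with genetic alteration in cell-cycle control, grown with compound.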

[9] = NCI Yeast Anticancer Drug Screen. Data for the cln2 rad14 strain (AID 165);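 also: 0% = growth equal to vehicle treated cultures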; conditions: S. cerevisiae cln2 rad14 strain, hits give high values
In short: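 Each compound was tested on cln2 rad14 yeast. Inhibition of growth was calculated against vehicle-exposed controls.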

[10] = NCI Yeast Anticancer Drug Screen. Data for the bub3 strain (AID 167); conditions: S. cerevisiae bub3 mutant strain, hits give high values
In short: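 Growth of a checkpoint-deficient yeast mutant is measured after compound exposure. Values represent inhibition relative to vehicle.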

[11] = NCI Yeast Anticancer Drug Screen. Data for the wt2 strain (AID 169);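 also: 0% = growth of vehicle-treated yeast cultures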; conditions: S. cerevisiae wt2 strain growth inhibition, hits give high values
In short: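 Inhibition of yeast growth was determined after compound treatment, normalised to controls receiving only vehicle.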

[12] = NCI Yeast Anticancer Drug Screen. Data for the mlh1 strain (AID 171);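 also: 0% = growth of vehicle-treated control cultures of the same strain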; conditions: S. cerevisiae mlh1 strain growth inhibition, hits give high values
In short: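 Vehicle-normalised growth inhibition of a repair- or checkpoint-altered yeast strain following compound treatment.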

[13] = NCI Yeast Anticancer Drug Screen. Data for the sgs1 strain (AID 173);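 also: 0% = growth of vehicle-only control cultures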; conditions: S. cerevisiae sgs1 mutant, hits give high values
In short: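 Screen format: yeast with repair or checkpoint alterations, compound exposure, growth read relative to vehicle.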

[14] = NCI Yeast Anticancer Drug Screen. Data for the mlh1 rad18 strain (AID 175); conditions: S. cerevisiae mlh1 rad18 strain growth inhibition, hits give high values
In short: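 Vehicle-treated cultures served as the reference for growth inhibition in a yeast strain carrying DNA damage repair alterations exposed to each compound.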

[15] = NCI Yeast Anticancer Drug Screen. Data for the rad14 strain (AID 159);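 also: 0% = growth of vehicle-treated control cultures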; conditions: S. cerevisiae rad14 strain growth inhibition, hits give high values
In short: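 Compound-treated yeast with a defined DNA-repair lesion; growth inhibition normalised to vehicle-treated cultures.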

[16] = at 5.0 µM (retest, dose inferred, filed as 0.5)
[17] = at 50.0 µM (retest, dose inferred, filed as 5.0)

Measured: growth inhibition

CCN(CC)CCBr
active: [1]; at 100.0 µM 82% | [3]; at 100.0 µM 92% | [5]; at 50.0 µM 70.2% | [5]; at 100.0 µM 89% | [13]; at 100.0 µM 73%
inactive: [1]; at 1.2 µM 1% | [1]; at 3.7 µM 4% | [1]; at 11.0 µM 12% | [1]; at 33.0 µM 43% | [2]; at 1.2 µM -1% | [2]; at 3.7 µM 1% | [2]; at 11.0 µM -6% | [2]; at 33.0 µM -4% | [2]; at 100.0 µM -8% | [3]; at 1.2 µM 2% | [3]; at 3.7 µM 6% | [3]; at 11.0 µM 27% | [3]; at 33.0 µM 68% | [4]; at 1.2 µM -2% | [4]; at 3.7 µM 0% | [4]; at 11.0 µM -1% | [4]; at 33.0 µM -1% | [4]; at 100.0 µM -2% | [5]; at 1.2 µM 0% | [5]; at 3.7 µM -38% | [5]; [16] 9% | [5]; at 11.0 µM 13% | [5]; at 33.0 µM 53% | [5]; [17] 65% | [6]; at 1.2 µM -1% | [6]; at 3.7 µM 0% | [6]; [16] -9% | [6]; at 11.0 µM 3% | [6]; at 33.0 µM 1% | [6]; [17] 7% | [6]; at 50.0 µM -12.4% | [6]; at 100.0 µM 28% | [7]; [16] 4% | [7]; [17] 38% | [7]; at 50.0 µM 37.5% | [8]; at 1.2 µM 0% | [8]; at 3.7 µM -5% | [8]; at 11.0 µM -5% | [8]; at 33.0 µM -7% | [8]; at 100.0 µM -4% | [9]; [16] -2% | [9]; [17] 1% | [9]; at 50.0 µM 1.5% | [10]; at 1.2 µM 0% | [10]; at 3.7 µM -3% | [10]; [16] -3% | [10]; at 11.0 µM -7% | [10]; at 33.0 µM -6% | [10]; [17] -7% | [10]; at 50.0 µM -11.4% | [10]; at 100.0 µM -16% | [11]; at 1.2 µM -1% | [11]; at 3.7 µM 6% | [11]; at 11.0 µM 0% | [11]; at 33.0 µM -3% | [11]; at 100.0 µM -3% | [12]; at 1.2 µM -1% | [12]; at 3.7 µM -1% | [12]; at 11.0 µM -1% | [12]; at 33.0 µM -2% | [12]; at 100.0 µM -1% | [13]; at 1.2 µM 0% | [13]; at 3.7 µM 4% | [13]; at 11.0 µM 15% | [13]; at 33.0 µM 42% | [14]; [16] 5% | [14]; [17] 15% | [14]; at 50.0 µM 19.9%

O=C(COc1ccc(Cl)cc1Cl)NO
active: [3]; at 100.0 µM 79% | [5]; at 50.0 µM 96.5% | [5]; at 100.0 µM 77% | [6]; at 50.0 µM 98.4% | [6]; at 100.0 µM 98% | [15]; at 100.0 µM 98% | [10]; at 50.0 µM 88% | [10]; at 100.0 µM 74%
inactive: [1]; at 1.2 µM -5% | [1]; at 3.7 µM 0% | [1]; at 11.0 µM 8% | [1]; at 33.0 µM 28% | [1]; at 100.0 µM 69% | [2]; at 1.2 µM -6% | [2]; at 3.7 µM -7% | [2]; at 11.0 µM -10% | [2]; at 33.0 µM -1% | [2]; at 100.0 µM 66% | [3]; at 1.2 µM -5% | [3]; at 3.7 µM 0% | [3]; at 11.0 µM 12% | [3]; at 33.0 µM 35% | [5]; at 1.2 µM -4% | [5]; at 3.7 µM -4% | [5]; [16] -138% | [5]; at 11.0 µM 10% | [5]; at 33.0 µM 50% | [5]; [17] 46% | [6]; at 1.2 µM 1% | [6]; at 3.7 µM -1% | [6]; [16] -46% | [6]; at 11.0 µM 11% | [6]; at 33.0 µM 43% | [6]; [17] -14% | [15]; at 1.2 µM -1% | [15]; at 3.7 µM 3% | [15]; at 11.0 µM 7% | [15]; at 33.0 µM 46% | [7]; [16] -58% | [7]; [17] 15% | [7]; at 50.0 µM 59.1% | [8]; at 1.2 µM -3% | [8]; at 3.7 µM -2% | [8]; at 11.0 µM 1% | [8]; at 33.0 µM 14% | [8]; at 100.0 µM 63% | [9]; [16] -60% | [9]; [17] -22% | [9]; at 50.0 µM 30.5% | [10]; at 1.2 µM -9% | [10]; at 3.7 µM -9% | [10]; [16] -67% | [10]; at 11.0 µM 2% | [10]; at 33.0 µM 24% | [10]; [17] 10% | [11]; at 1.2 µM -3% | [11]; at 3.7 µM -2% | [11]; at 11.0 µM -4% | [11]; at 33.0 µM -1% | [11]; at 100.0 µM 50%
